Experiment [1] can be described thus: compounds binding Alexa647 anti-His antibody – biochemical, small-molecule microarray, 635 nm fluorescence, artefact control for SMM control protein annotation, primary screen (AID 1128).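 Note: score merges feature fluorescence with signal-to-noise for each printed compound spot.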 The following applies: higher = more signal.
Experiment [2] deals with Human papillomavirus type 1a E7 protein (residues 1-88). The experiment can be described thus: HPV1a E7 small-molecule binders, primary screen, biochemical, small-molecule microarray, residues 1-88, 635 nm (AID 1129). To be noted: small-molecule microarray binding, fluorescence 635 nm; higher = more signal.
In experiment [3] the target is Focal adhesion kinase 1 (Homo sapiens) (UniProt Q05397). As to the kind of experiment: PTK2 protein binding on printed compound slides – biochemical, small-molecule microarray, 635/667 nm fluorescence, BSA, DTT, primary screen (AID 1130).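 Note: composite of spot emission at 667 nm and signal to noise over triplicate slides.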 The following applies: 635 nm fluorescence, higher = more signal.
Experiment [4] deals with Fibrinogen (Alexa647-labelled). As to the kind of experiment: Alexa647-fibrinogen binding to printed small molecules – biochemical, small-molecule microarray, 635/667 nm fluorescence, artefact control for SMM control-protein annotation, profiling panel (AID 1131).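 Note: z-score merges 667 nm fluorescence with per-spot signal-to-noise over triplicate slides.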 To be noted: fibrinogen-A647 binding fluorescence, higher = more signal.
Experiment [5] addresses Follistatin (Homo sapiens) (UniProt P19883). The experiment can be described thus: FST protein binding to printed compounds – biochemical, small-molecule microarray, 635/667 nm fluorescence, primary screen (AID 1132). The following applies: 635 nm fluorescence, higher = more signal.
The target in experiment [6] is Fibroblast growth factor 2 (Homo sapiens) (UniProt P09038). The experiment can be described thus: basic fibroblast growth factor binding to printed compounds – biochemical, small-molecule microarray, 635/667 nm fluorescence, primary screen (AID 1133). The following applies: FGF2, fluorescence 635/667, higher = more signal.
Experiment [7] in a line: JC-1 mitochondrial potential readout, lung cancer cells – cell-based, A549, JC-1 fluorescence, basal, 24 h, 100 nL, profiling panel (AID 1138).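 Note: A549 lung adenocarcinoma cells under basal conditions with no added stimulus; test concentration not given here.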 The following applies: higher = more signal.
For experiment [8], the system named is Lefty1. As to the kind of experiment: Lefty1 protein binding to printed compounds – biochemical, small-molecule microarray, 635/667 nm fluorescence, primary screen (AID 1139). The following applies: fluorescence 635/667, higher = more signal.
For experiment [9], the system named is wheat germ agglutinin (Triticum aestivum), Alexa647-labelled. As to the kind of experiment: Alexa647-WGA lectin binding to printed small molecules – biochemical, small-molecule microarray, 635/667 nm fluorescence, artefact control for SMM control-protein annotation, profiling panel (AID 1140).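 Note: score merges 667 nm feature emission with signal to noise over triplicate slides.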 To be noted: WGA-A647 binding, 635 nm fluorescence, higher = more signal.

Experiment [10] addresses Luciferin 4-monooxygenase (Photinus pyralis) (UniProt P08659). The experiment can be described thus: inhibition of purified Photinus pyralis luciferase – biochemical, luminescence, purified enzyme, 2006 set, primary screen (AID 1141).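 Note: cell-free assay with purified firefly luciferase at 100 ng per well in PBS; test concentration not given here.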 To be noted: purified firefly luciferase, SteadyGlo luminescence, 30 min; higher = more signal, called active from +8 up or from −8 down.
In experiment [11] the test system is Wnt5a (protein binding on small-molecule microarray). As to the kind of experiment: small molecules binding Wnt5a protein – biophysical, small-molecule microarray, 635/667 nm fluorescence, primary screen (AID 1142).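 Note: fluorescence read at 667 nm with signal to noise per printed feature.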 To be noted: 635 nm fluorescence, higher = more signal.
The nature of experiment [12]: ATP-based viability of Huh7 replicon cells – cell-based, CellTiter-Glo luminescence, basal, 48 h, cytotoxicity control for HCV replication inhibitor project, primary screen (AID 1143).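 Note: Huh7 hepatoma cells carrying a hepatitis C replication reporter with no stimulus; test concentration not given here.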 To be noted: higher = more signal, called active from +8 up or from −8 down. (A replicon is a self-replicating genome or part of one, used to study replication in cells.)
Experiment [13] in a line: Pseudomonas biofilm growth suppression – PAO1 strain, BacTiter-Glo luminescence, LB-PBS, primary screen (AID 1144). The following applies: P. aeruginosa PAO1 biofilm, 12 h, higher = more signal.
Experiment [14] can be described thus: basal CRE-LacZ reporter activity in PC12 – cell-based, unstimulated, primary screen (AID 1145). To be noted: no forskolin, luminescence, 4.5 h, higher = more signal, called active from +8 up or from −8 down.
A short description of experiment [15]: forskolin-driven CRE-LacZ activity in PC12 – cell-based, CRE-LacZ reporter, forskolin-stimulated, primary screen (AID 1146).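 Note: PC12 cells with 6xCRE LacZ reporter stimulated by forskolin 10 µM; beta-galactosidase reporter signal reflecting CREB driven transcription.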 To be noted: luminescence, 4.5 h, higher = more signal, called active from +8 up or from −8 down.
Experiment [16] addresses Streptavidin (Streptomyces avidinii) (UniProt P22629). The experiment can be described thus: compounds binding control protein streptavidin – biophysical, small-molecule microarray, 635/667 nm fluorescence, artefact control for SMM compound annotation, primary screen (AID 1147).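 Note: signal reflects streptavidin binding to arrayed compounds as a control protein.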 To be noted: higher = more signal.
The nature of experiment [17]: probe aInhba binding on compound microarray – biochemical, small-molecule microarray, 635/667 nm fluorescence, primary screen (AID 1148).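 Note: score merges 667nm spot fluorescence with signal-to-noise for antibody binding to printed compounds.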 To be noted: higher = more signal.
Experiment [18] addresses Torsin-1A (Homo sapiens) (UniProt O14656). The experiment can be described thus: TOR1A wild-type binding on microarray – cell lysate, small-molecule microarray, lysate, 635/667 nm, primary screen (AID 1149). To be noted: COS7 hTOR1A-WT lysate, 635 nm fluorescence, higher = more signal.
For experiment [19] the target is unchanged. As to the kind of experiment: torsin A mutant lysate binding on microarrays – cell lysate, small-molecule microarray, COS7 lysate, 635/667 nm fluorescence, primary screen (AID 1150).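 Note: score pools 667 nm emission and signal to noise measuring lysate protein binding.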 The following applies: COS7 hTOR1A mutant lysate, 635 nm fluorescence, higher = more signal.
For experiment [20], the system named is Sonic hedgehog protein (Shh). As to the kind of experiment: Sonic hedgehog microarray binding compounds – biochemical, small-molecule microarray, 635/667 nm fluorescence, primary screen (AID 1151).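 Note: Shh protein binding to compounds spotted on small-molecule microarray slides; score combines spot fluorescence intensity with signal-to-noise across triplicate slides.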 The following applies: 635 nm fluorescence, higher = more signal.

Active and inactive are the calls of the source. Unless noted, the rule behind the calls is not given here.

Sequence of Torsin-1A (Homo sapiens) (O14656 whole entry, looked up): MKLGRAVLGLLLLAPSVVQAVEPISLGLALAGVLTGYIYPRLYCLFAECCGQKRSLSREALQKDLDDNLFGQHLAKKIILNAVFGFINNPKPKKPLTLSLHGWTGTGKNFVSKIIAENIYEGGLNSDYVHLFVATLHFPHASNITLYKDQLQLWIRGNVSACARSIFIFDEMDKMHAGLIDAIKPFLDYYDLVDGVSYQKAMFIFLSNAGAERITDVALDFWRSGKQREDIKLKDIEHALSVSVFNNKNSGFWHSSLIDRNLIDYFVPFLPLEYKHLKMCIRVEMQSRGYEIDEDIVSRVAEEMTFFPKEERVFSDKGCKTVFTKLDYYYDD
Sequence of Fibroblast growth factor 2 (Homo sapiens) (P09038 whole entry, looked up): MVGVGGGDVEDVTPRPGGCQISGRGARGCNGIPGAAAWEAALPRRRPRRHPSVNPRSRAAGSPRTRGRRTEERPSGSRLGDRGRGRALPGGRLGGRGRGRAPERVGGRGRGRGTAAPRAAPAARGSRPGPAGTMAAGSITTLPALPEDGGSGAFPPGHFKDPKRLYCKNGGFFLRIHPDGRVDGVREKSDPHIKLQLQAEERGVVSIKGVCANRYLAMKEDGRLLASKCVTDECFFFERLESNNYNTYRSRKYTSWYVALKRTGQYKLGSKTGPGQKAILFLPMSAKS
Sequence of Follistatin (Homo sapiens) (P19883 whole entry, looked up): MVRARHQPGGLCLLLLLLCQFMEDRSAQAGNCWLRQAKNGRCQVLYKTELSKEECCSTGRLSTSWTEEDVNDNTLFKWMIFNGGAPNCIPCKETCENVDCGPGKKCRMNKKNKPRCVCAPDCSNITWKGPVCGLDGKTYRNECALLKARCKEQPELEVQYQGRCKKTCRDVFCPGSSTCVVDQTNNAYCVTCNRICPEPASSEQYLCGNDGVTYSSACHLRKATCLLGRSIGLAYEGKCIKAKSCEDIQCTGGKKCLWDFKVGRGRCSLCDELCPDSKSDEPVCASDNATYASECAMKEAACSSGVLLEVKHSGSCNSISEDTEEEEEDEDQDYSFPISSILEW
Sequence of Focal adhesion kinase 1 (Homo sapiens) (Q05397 whole entry, looked up): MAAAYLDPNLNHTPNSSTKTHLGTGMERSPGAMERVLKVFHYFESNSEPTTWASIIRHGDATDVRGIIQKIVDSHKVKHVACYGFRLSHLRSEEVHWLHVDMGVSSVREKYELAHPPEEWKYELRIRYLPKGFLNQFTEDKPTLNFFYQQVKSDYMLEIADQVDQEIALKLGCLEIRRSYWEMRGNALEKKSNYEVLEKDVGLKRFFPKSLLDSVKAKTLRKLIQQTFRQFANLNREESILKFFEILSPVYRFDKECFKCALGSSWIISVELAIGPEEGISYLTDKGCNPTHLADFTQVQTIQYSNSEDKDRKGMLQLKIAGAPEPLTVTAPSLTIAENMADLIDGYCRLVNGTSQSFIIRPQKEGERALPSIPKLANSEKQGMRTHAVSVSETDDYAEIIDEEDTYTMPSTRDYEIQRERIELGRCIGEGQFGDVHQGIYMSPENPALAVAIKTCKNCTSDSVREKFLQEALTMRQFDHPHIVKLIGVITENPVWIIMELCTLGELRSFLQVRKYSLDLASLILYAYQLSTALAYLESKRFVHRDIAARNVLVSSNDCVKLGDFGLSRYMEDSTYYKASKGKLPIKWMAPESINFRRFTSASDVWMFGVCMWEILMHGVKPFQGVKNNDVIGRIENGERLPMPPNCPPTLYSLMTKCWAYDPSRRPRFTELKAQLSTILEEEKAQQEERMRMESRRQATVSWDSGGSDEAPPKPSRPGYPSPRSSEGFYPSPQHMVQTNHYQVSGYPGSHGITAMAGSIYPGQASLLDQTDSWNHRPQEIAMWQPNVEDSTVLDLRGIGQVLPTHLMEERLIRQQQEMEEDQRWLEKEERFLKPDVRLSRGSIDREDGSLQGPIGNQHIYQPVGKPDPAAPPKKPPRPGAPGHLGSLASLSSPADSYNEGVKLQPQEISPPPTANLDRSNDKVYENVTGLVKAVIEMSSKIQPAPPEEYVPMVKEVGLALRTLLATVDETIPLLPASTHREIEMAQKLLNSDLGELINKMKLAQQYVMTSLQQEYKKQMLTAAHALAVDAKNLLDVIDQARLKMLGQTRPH
Sequence of Luciferin 4-monooxygenase (Photinus pyralis) (P08659 whole entry, looked up): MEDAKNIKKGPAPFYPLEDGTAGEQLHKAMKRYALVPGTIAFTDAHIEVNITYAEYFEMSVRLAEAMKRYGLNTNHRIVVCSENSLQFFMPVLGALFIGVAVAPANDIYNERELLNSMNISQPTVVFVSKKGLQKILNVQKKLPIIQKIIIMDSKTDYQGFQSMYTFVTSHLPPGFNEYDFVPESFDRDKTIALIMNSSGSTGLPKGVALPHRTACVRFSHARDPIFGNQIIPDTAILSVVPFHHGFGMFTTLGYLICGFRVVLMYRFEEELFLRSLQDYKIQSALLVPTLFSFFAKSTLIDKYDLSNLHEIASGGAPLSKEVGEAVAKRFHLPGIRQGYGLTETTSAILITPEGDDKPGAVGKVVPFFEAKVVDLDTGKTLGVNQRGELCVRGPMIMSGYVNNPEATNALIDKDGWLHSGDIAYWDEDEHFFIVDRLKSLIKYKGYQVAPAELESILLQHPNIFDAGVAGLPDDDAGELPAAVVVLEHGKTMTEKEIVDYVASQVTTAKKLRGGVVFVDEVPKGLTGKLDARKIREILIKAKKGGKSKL
Sequence of Streptavidin (Streptomyces avidinii) (P22629 whole entry, looked up): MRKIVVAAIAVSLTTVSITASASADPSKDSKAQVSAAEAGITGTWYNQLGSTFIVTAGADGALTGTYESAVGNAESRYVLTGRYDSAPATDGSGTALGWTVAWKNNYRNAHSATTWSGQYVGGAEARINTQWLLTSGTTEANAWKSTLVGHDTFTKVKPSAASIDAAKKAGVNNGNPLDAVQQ

On to `COC(=O)Cn1c(C(=O)N(C)C)cc2c1C[C@H]1CN(C(=O)c3ccccc3)[C@@](Cc3ccc(OC)cc3)(C(=O)OC)[C@@H]21`, for which the composite z-score in experiment [1] was 0.817; in experiment [2], 0.845; in experiment [3], 0.263; in experiment [4] it was 0.605; in experiment [5], 0.371; in experiment [6], -0.159. Moreover, the composite z-score was -0.351 in experiment [8]; 0.86 in experiment [9]; 1.09 in experiment [11]; 0.896 in experiment [16]; 0.438 in [17]; 0.244 in experiment [18]. Besides, the composite z-score in experiment [19] was 0.0985; in [20] it was -0.333. In addition, the z-score is 0.834 in [7]; 0.923 (inactive) in [10]; -1.99 (inactive) in experiment [12]; 0.655 (inactive) in experiment [13]; 0.966 (inactive) in experiment [14]; 0.353 (inactive) in [15].
Regarding `[N-]=[N+]=NCc1ccccc1[C@@H]1OC(c2ccc(OCCCO)cc2)=N[C@]1(Cc1ccccc1)C(=O)NCc1ccccc1`, the composite z-score in experiment [1] is 0.491; in experiment [2] it was 1.18; in experiment [3], 1.11; in experiment [4] it was 0.734; in [5], 0.846; in experiment [6], -0.0705. For the same compound, the composite z-score in [8] was -0.0948; in experiment [9], 1.03; in [11], 0.609; in experiment [16], 1.24; in experiment [17], -0.0267; in [18], 0.823. Moreover, the figures for the composite z-score in [19] and in experiment [20] were 1.1 and -0.471, respectively. Further, the z-score in experiment [7] is 0.012; in experiment [10], 0.294 (inactive); in [12], -2.86 (inactive); in [13], -0.338 (inactive); in [14] it was -0.585 (inactive); in experiment [15], 0.0071 (inactive).
Consider `O=C1NC(=O)C2C1C=CC(C(O)c1cccc(O)c1)N2Nc1ccc(Cl)cc1Cl` (stereo not given), for which the composite z-score is 0.33 in experiment [1]; -0.0332 in experiment [2]; 0.263 in experiment [3]; -0.348 in [4]; -0.127 in experiment [5]; 0.0853 in [6]. For the same compound, the composite z-score was -0.317 in experiment [8]; 0.447 in experiment [9]; -0.125 in experiment [11]; 0.423 in experiment [16]; -0.13 in experiment [17]; -0.309 in experiment [18]. Also, the results for the composite z-score in [19] and in [20] were 0.25 and -1.14, respectively. In addition, the z-score was -0.812 in experiment [7]; -0.259 (inactive) in [10]; -1.08 (inactive) in experiment [12]; -0.355 (inactive) in [13]; 0.629 (inactive) in experiment [14]; -0.45 (inactive) in experiment [15].
`C=CCOC(=O)[C@H]1[C@@H]2C(=O)O[C@@H](c3ccccc3)[C@@H](c3ccccc3)N2[C@@H](c2ccc(OCCOC(=O)[C@@H]3C[C@@H]4C(=O)N[C@@H](Cc5ccccc5)C(=O)N4[C@@H]3c3ccc(O)cc3)cc2)[C@]12C(=O)Nc1ccccc12`: the composite z-score in [1] is 1.78; in [2], 1.19; in experiment [3], 1.53; in experiment [4], 0.911; in experiment [5] it was 1.32; in experiment [6], 1.33. The composite z-score in [8] was 0.948; in [9] it was 1.2; in experiment [11], 0.5; in [16] it was 0.537; in experiment [17], -0.0762; in experiment [18] it was 0.83. In addition, the composite z-score in experiment [19] was 0.8; in experiment [20] it was 1.03. For the same compound, the z-score was -1.15 in [7]; -0.497 (inactive) in experiment [10]; 0.247 (inactive) in experiment [12]; -0.661 (inactive) in experiment [13]; 0.679 (inactive) in experiment [14]; -0.158 (inactive) in experiment [15].
For `COC(=O)[C@@]1(Cc2ccc(F)cc2)[C@H]2c3cc(C(=O)N(C)C)n(CCn4cc([N+](=O)[O-])nc4C)c3C[C@H]2CN1C(=O)c1ccccc1`, the composite z-score is 1.07 in experiment [1]; 1.11 in [2]; 1.45 in experiment [3]; 0.835 in experiment [4]; -0.394 in [5]; -0.776 in [6]. Also, the composite z-score was -1.07 in [8]; 0.288 in experiment [9]; 0.453 in experiment [11]; 0.0438 in experiment [16]; 0.234 in experiment [17]; -0.0611 in experiment [18]. In addition, the composite z-score in [19] was 0.373; in experiment [20] it was -0.755. In addition, the z-score is 0.608 in experiment [7]; 0.984 (inactive) in [10]; 0.278 (inactive) in experiment [12]; -0.0864 (inactive) in [13]; -0.761 (inactive) in experiment [14]; 0.17 (inactive) in [15].

The values above are taken from PubChem BioAssay.
